Experimental data: PubChem BioAssay (Tox21)
“And” between values parts separate entries of the source, which are not always exact repeats. Identical values can stand only once. Records with an inconclusive call do not appear. The source holds several records for some structures; these can differ, active in one and inactive in another. The source made the active and inactive calls. Calls come from the whole dose curve; as a rule, active = well fitted curve in the direction sought with a large enough effect in the repeat runs; inconclusive = weak or mixed curves; inactive = no such curve, though single readings can be large; an effect the other way counts as inactive or inconclusive.

Tests used:
[1] = A CellTox Green Cytotoxicity Assay to monitor cytotoxicity in HEK293 cells - 32 hour (AID 1224881); note: nearly all actives have a fitted effect of over 40% in size; note: potency is the fitted concentration of half-maximal effect
Method in brief: (§1)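 Each value comes from one timepoint of a single continuous run in which HEK293 cells with CellTox Green were exposed to compound for up to 40 h at 37 C, dye fluorescence rising with cell death.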

[2] = A CellTox Green Cytotoxicity Assay to monitor cytotoxicity in HepG2 cells - 0 hour (AID 1224882); note: nearly all actives have a fitted effect of over 35% in size; note: potency is the fitted concentration of half-maximal effect
Method in brief: (§2)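 Continuous culture of HepG2 cells with a membrane-impermeant DNA dye; rising fluorescence marks dead cells. Compound exposure lasted up to 40 h at 37 C, with reads every 8 h from 0 h.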

[3] = A CellTox Green Cytotoxicity Assay to monitor cytotoxicity in HepG2 cells - 32 hour (AID 1224883); note: nearly all actives have a fitted effect of over 50% in size; note: potency is the fitted concentration of half-maximal effect
Method in brief: as §2

[4] = qHTS RealTime-Glo MT Cell Viability Assay in HepG2 cells - 16 hour (AID 1224885); note: nearly all actives have a fitted effect of over 50% in size
Method in brief: (§3)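 Real-time, nonlytic viability: 600 HepG2 cells/well mixed with NanoLuc enzyme plus prosubstrate; 5 h settle, compound (DMSO) added by pintool; luminescence monitored over 40 h at 37 C.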

[5] = qHTS RealTime-Glo MT Cell Viability Assay in HEK293 cells - 24 hour (AID 1224886); note: nearly all actives have a fitted effect of over 50% in size; note: potency is the fitted concentration of half-maximal effect
Method in brief: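 Cells + reagent dispensed (600 cells/well, HEK293) → 5 h at 37 C/5% CO2 → 23 nL compound in DMSO pinned → 40 h at 37 C → luminescence read at 0, 8, 16, 24, 32, 40 h.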

[6] = qHTS RealTime-Glo MT Cell Viability Assay in HEK293 cells - 8 hour (AID 1224887); note: nearly all actives have a fitted effect of over 50% in size; note: potency is the fitted concentration of half-maximal effect
Method in brief: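 qHTS format; HEK293 cells with NanoLuc/prosubstrate reagent, 37 C/5% CO2 for 5 h pre-dosing; compounds 23 nL in DMSO; luminescence at each time point reflects viable cells.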

[7] = A CellTox Green Cytotoxicity Assay to monitor cytotoxicity in HEK293 cells - 16 hour (AID 1224888); note: nearly all actives have a fitted effect of over 35% in size; note: potency is the fitted concentration of half-maximal effect
Method in brief: as §1

[8] = qHTS RealTime-Glo MT Cell Viability Assay in HepG2 cells - 0 hour (AID 1224889); note: nearly all actives have a fitted effect of over 50% in size; note: potency is the fitted concentration of half-maximal effect
Method in brief: as §3

[9] = A CellTox Green Cytotoxicity Assay to monitor cytotoxicity in HepG2 cells - 8 hour (AID 1224890); note: nearly all actives have a fitted effect of over 45% in size; note: potency is the fitted concentration of half-maximal effect
Method in brief: as §2

[10] = A CellTox Green Cytotoxicity Assay to monitor cytotoxicity in HEK293 cells - 8 hour (AID 1224884); note: nearly all actives have a fitted effect of over 35% in size; note: potency is the fitted concentration of half-maximal effect
Method in brief: as §1

Measured: Potency

CC(C)(O)CCC(C)(C)O
inactive: [1] | [2] | [3] | [4] | [5] | [6] | [7] | [8] | [9]

CC(=O)CC(C)=O
inactive: [1] | [2] | [3] | [4] | [5] | [6] | [7] | [8] | [9]

COc1nc(C)nc(Cl)c1NC1=NCCN1
inactive: [1] | [2] | [3] | [4] | [5] | [6] | [7] | [8] | [9]

Cc1cccc(O)c1C
inactive: [1] | [2] | [3] | [4] | [5] | [6] | [7] | [8] | [9]

O=S(=O)(O)c1ccc2nc(-c3ccccc3)[nH]c2c1
inactive: [1] | [2] | [3] | [10] | [5] | [7] | [8] | [9]

CC(C)(C)c1ccc(O)c(C(C)(C)C)c1
active: [1] 24.4 µM and 34.7 µM | [3] 48.8 µM and 43.6 µM | [10] 43.5 µM | [5] 38.7 µM | [6] 34.5 µM | [7] 24.4 µM and 34.7 µM | [9] 48.8 µM and 49 µM
inactive: [2] | [8]

CCCC(=O)c1ccccc1
inactive: [1] | [2] | [3] | [4] | [5] | [6] | [7] | [8] | [9]

C[N+]1([O-])CCOCC1
inactive: [1] | [2] | [3] | [4] | [5] | [6] | [7] | [8] | [9]

Cc1c(O)cccc1C(=O)N[C@@H](CSc1ccccc1)[C@H](O)CN1C[C@H]2CCCC[C@H]2C[C@H]1C(=O)NC(C)(C)C
active: [3] 12 µM | [5] 21.3 µM
inactive: [1] | [2] | [10] | [6] | [7] | [8] | [9]

Cc1cc(C(C)(C)C)c(O)c(C(C)(C)C)c1
active: [1] 49.1 µM
inactive: [2] | [3] | [4] | [5] | [6] | [7] | [8] | [9]

BrC1CCC(Br)C(Br)CCC(Br)C(Br)CCC1Br (stereo not given)
inactive: [1] | [2] | [3] | [10] | [5] | [6] | [7] | [8] | [9]

O=C(O[C@@H]1Cc2c(O)cc(O)cc2O[C@@H]1c1cc(O)c(O)c(O)c1)c1cc(O)c(O)c(O)c1
active: [5] 10.6 µM
inactive: [1] | [2] | [3] | [10] | [7] | [8] | [9]

CCCCCC(=O)O[C@]1(C(C)=O)CC[C@H]2[C@@H]3CCC4=CC(=O)CC[C@]4(C)[C@H]3CC[C@@]21C
inactive: [1] | [2] | [3] | [10] | [6] | [7] | [9]
active: [5] 24.4 µM | [8] 4.34 µM

CC(COc1ccccc1)N(CCCl)Cc1ccccc1 (stereo not given)
inactive: [2] | [4] | [6] | [7] | [8] | [9]
active: [1] 55.5 µM and 21.3 µM | [3] 55.5 µM | [5] 49.5 µM and 49 µM

CCCCCCC(O)CCCCCCCCCCC(=O)O (stereo not given)
inactive: [1] | [2] | [3] | [10] | [5] | [7] | [8] | [9]

CCN1CCCC1CNC(=O)c1cc(S(=O)(=O)CC)c(N)cc1OC (stereo not given)
inactive: [1] | [2] | [3] | [4] | [5] | [6] | [7] | [8] | [9]

OCC(CO)N[C@H]1C[C@](O)(CO)[C@@H](O)[C@H](O)[C@H]1O
inactive: [1] | [2] | [3] | [10] | [5] | [7] | [8] | [9]

CC(=O)O[C@]1(C(C)=O)CC[C@H]2[C@@H]3C[C@H](C)C4=CC(=O)CC[C@]4(C)[C@H]3CC[C@@]21C
inactive and 37.9 nM (active): [2]
inactive: [1] | [3] | [10] | [6] | [7] | [9]
active: [5] 15.5 µM | [8] 174 nM and 301 nM

C=C(C)C1CC=C(C)C(OC(C)=O)C1 (stereo not given)
inactive: [1] | [2] | [3] | [10] | [5] | [6] | [7] | [8] | [9]

COc1cc(C(=S)N2CCOCC2)ccc1O
inactive: [1] | [2] | [3] | [4] | [5] | [6] | [7] | [8] | [9]

COC(=O)[C@H]1[C@H]2C[C@@H]3c4[nH]c5cc(OC)ccc5c4CCN3C[C@H]2C[C@@H](OC(=O)c2cc(OC)c(OC)c(OC)c2)[C@@H]1OC
active: [5] 4.89 µM and 6.34 µM and 8.49 µM | [6] 4.89 µM and 6.34 µM and 9.52 µM
inactive: [1] | [2] | [3] | [10] | [7] | [8] | [9]
